# Hits are enriched below; roughly 14% of the tested compounds scored in any of these assays.
# HCMV inh – inhibitors of human cytomegalovirus | HFF cells, HCMV-luciferase reporter, 72 h; hits give low values | AID 1259415 | activity change, negative = inhibition, % at 57.5 µM | 410,000 tested, 4.5% active; in the data active = activity change below about -60%; inconclusive = no clear call, values can overlap the other calls; inactive = above about -39%
#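 Two compound doses tested in HFFs infected with HCMV-luciferase, MOI 1 PFU/cell, 72 h at 37C. Lysate luminescence read with OneGlo; data normalized against buffer-only and 10uM Salinomycin inhibitor controls.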
# Marburg entry inh – Marburg virus entry inhibition | Marburg virus pseudotyped entry inhibition, cell reporter | Potency, µM (series often up to 37.8 µM), without a hit: top-dose activity change, negative = inhibition, hits mostly inhibitors | 300,000 tested, 1.8% active | AID 540276; calls by dose curve; tested in HEK293 cells; note: potency is the fitted concentration of half-maximal effect
# HCV inh – inhibitors of hepatitis C virus infection; AID 651820; 340,000 tested, 3.4% active; Potency, µM (highest dose often 41.8 µM), without a hit: at the highest dose activity change, negative = inhibition, usual class: inhibitors; Huh7.5.1 HCVcc-Cre infection, luciferase reporter, 44 h; note: potency is the fitted concentration of half-maximal effect
#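 Antiviral activity was scored by luciferase reporter output from cells infected with HCVcc-Cre (~0.5 moi) in presence of compound, 44 h infection period, cells seeded 1,000/well 4 h prior.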
# Pf growth 48h – inhibits P. falciparum growth in the first generation, 48 h. 310,000 tested, 5.9% active. P. falciparum luciferase growth in erythrocytes, 48 h. Potency, µM (series often up to 28.7 µM), for inactives: top-dose activity change, negative = inhibition, hits mostly inhibitors; note: potency is the fitted concentration of half-maximal effect
#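 Cell-based growth assay: transgenic P. falciparum expressing firefly luciferase, cultured in red cells within RPMI 1640 containing 0.5% w/v Albumax, 24 mM bicarbonate and gentamycin. A drop in luciferase activity indicates inhibition.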
# Pf growth 96h – P. falciparum growth inhibition at 96 hour, primary screen for plastid delayed-death inhibitors. P. falciparum luciferase reporter growth, 96 h. 320,000 tested, 6.9% active. Potency, µM (series often up to 28.7 µM), for the others: at the top dose activity change, negative = inhibition, usual class: inhibitors. AID 504834; note: potency is the fitted concentration of half-maximal effect
#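 P. falciparum expressing integrated firefly luciferase, in erythrocytes at 2% hematocrit, 0.05% parasitemia, incubated with compounds 96 h at 37 C, 5% CO2. Growth inhibition read as loss of luminescence; two-generation exposure targets delayed-death apicoplast inhibitors.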
# Lassa entry inh – inhibitors of Lassa virus binding or cell entry; 300,000 tested, 1.2% active; AID 540256; Lassa virus pseudotype entry inhibition, cell reporter; Potency, µM (doses to about 37.9 µM), for inactives: top-dose activity change, negative = inhibition, actives largely listed as inhibitors; calls by dose curve; tested in HEK293 cells; note: potency is the fitted concentration of half-maximal effect; nearly all actives have a fitted effect of over 50% in size
# An asterisk follows results filed as active; i = inactive; ? = inconclusive; nt = no result given; ! = not confirmed by another sample; [ ] = remark or other dose. Unless noted, calls come from the whole dose curve; as a rule, active = well fitted inhibition curve with a large enough effect; inconclusive = small, poorly fitted or top-dose-only effect, or another doubt; inactive = no such curve, though single readings can be large or run the other way. % is set by controls: 0 for no effect and ±100 for the full control effect.
SMILES,HCMV inh,Marburg entry inh,HCV inh,Pf growth 48h,Pf growth 96h,Lassa entry inh
O=C(c1ccc(CS(=O)c2cccc(Cl)c2)o1)N1CCN(c2ccccn2)CC1 (stereo not drawn),-15,nt,-19%,?,7.4µM*,nt
CC(=O)c1c(C)[nH]c(C(=O)OCc2cccc(Cl)c2)c1C,41,?,11µM*,-6%,21%,?
CCCCNc1nc(Oc2ccc(=O)n(C)n2)nc(N(C)C)n1,33,1%[46.1 µM],nt,nt,nt,14%[46.1 µM]
Cc1ccc(OCC(=O)N/N=C/c2ccco2)cc1,-1,10%,5%,nt,-6%,7%
COc1cccc(NS(=O)(=O)c2c(C)cc(C)cc2C)c1,-30,-6%,-3%,13µM*,?,-2%
CCOC(=O)[C@H]1[C@H]2COc3ccc(C)cc3[C@@H]2N2C(=O)c3cc(F)c(F)cc3NC(=O)[C@@]12C,-26,nt,-9%,12µM*,?,nt
COC(=O)C1=C(C(=O)OC)[C@@H]2N(C)c3ccccc3[C@@]23CCC(=O)N(Cc2ccc(OC)cc2)C3=N1,nt,-9%[14.2 µM],nt,nt,nt,nt
Oc1ccc(C[C@H]2CNC(=S)N2CCc2cc(C(F)(F)F)cc(C(F)(F)F)c2)cc1,-8,nt,20%,53%,110%,nt
O=C(CC1CC2CCC1C2)N1CCN(S(=O)(=O)c2ccccc2C(F)(F)F)CC1 (stereo not drawn),0,nt,?,12µM*,?,nt
O=C(O)[C@H](Cc1ccccc1)Nc1ccc([N+](=O)[O-])cn1,-19,nt,3%,20%,38%,nt
COc1ccc(S(=O)(=O)Nc2ccc3ccccc3c2)cc1C,-13,?,11µM*,nt,-20%,-4%
CN(C)S(=O)(=O)N1CCC(n2nccc2NC(=O)CCCc2ccccc2)CC1,-22,nt,1%,?,5.2µM*,nt
CCOC(=O)C1=C(C)N=C2SCCC(=O)N2[C@@H]1c1cccs1,-19,-20%,21%,10µM*,6%,-12%
CCCCNC(=O)C1(C)CCCCCN1Cc1cc2ccccc2o1 (stereo not drawn),-8,nt,nt,nt,nt,nt
OC1(c2ccc3c(c2)OCO3)CCN(Cc2ccccn2)CC1,1,3%,10%,10%,-19%,4%
COc1ccccc1CN(Cc1cc2cc(C)cc(C)c2[nH]c1=O)Cc1nnnn1CC1CCCO1 (stereo not drawn),7,10µM*,-21%,?,nt,?
COC(=O)[C@@H]1CC[C@H](C)[C@@H](c2ccc(C)cc2)N1C(=O)c1ccc(C=NO[C@@H](C)c2cc(-c3c(C)cc(C)cc3C)no2)cc1,nt,6%[14.2 µM],nt,nt,nt,nt
CCC(Oc1ccc(F)cc1)C(=O)Nc1nc2c(s1)CCCC2 (stereo not drawn),-11,-24%[46.1 µM],nt,nt,nt,-5%[46.1 µM]
Cc1ccc(C(=O)Nc2ccc(C(=O)N/N=C/c3c[nH]c4ccccc34)cc2)cc1,206,-2%,?,-29%,-25%,-23%
CC[N+](C)(CC)CCOC(=O)[C@@](O)(c1ccccc1)C1CCCCC1,nt,22%,nt,nt,nt,nt
O=C(CCCn1c2ccccc2c(=O)c2ccccc21)Nc1cccc(Cl)c1,-67*,nt,nt,nt,nt,?
COc1cc(C(=O)Nc2nc(-c3cccs3)cs2)cc(OC)c1OC,41,18µM*,1.8µM*,12µM*,14%[5.75 µM],10µM*
COc1ccc(C2CC(=O)Oc3c(C(CCN4CCCCC4)c4ccc(N(C)C)cc4)c(OC)cc(OC)c32)cc1 (stereo not drawn),-60*,nt,-11%,?,9.3µM*,nt
COc1ccc(Cn2c(=O)n(-c3ccc(F)c(Cl)c3)c(=O)c3c2c2cc(OC)ccc2n3C)cc1,-16,nt,nt,nt,nt,26%[46.1 µM]
CCOc1ccc(C(=O)Nc2ccc(C(=O)OCc3cc(=O)n4ccsc4n3)cc2)cc1,16,nt,nt,nt,nt,-17%[46.1 µM]
SMILES,HCMV inh,Marburg entry inh,HCV inh,Pf growth 48h,Pf growth 96h,Lassa entry inh
COC(=O)C1=C(c2cccc(OCc3ccccc3)c2)C[C@@H]2CC[C@H]1N2C(=O)NC1CCN(Cc2ccccc2)CC1,7,nt,10µM*,13µM*,?,nt
CCOC(=O)C1=C(CC)Nc2ccccc2N=C1NC(=O)c1cccc(S(=O)(=O)N2CCOCC2)c1,4,nt,-3%,?,?,nt
COC[C@H]1OC(=O)c2coc3c2[C@@]1(C)C1=C(C3=O)[C@H]2CCC(=O)[C@@]2(C)C[C@H]1OC(C)=O,nt,0.045µM*,nt,nt,nt,nt
O=C(CSc1nc2ccccc2c2c1CCCC2)N1CCOCC1,-35,?,?,3%,9.3µM*,?
CCNC(=S)NNC(=O)c1cc(-c2cccnc2)nc2ccccc12,9,?,0%,4%,21%,1%
COC(=O)c1ccc(NC(=O)C(=O)c2cn(CC(=O)N3CCOCC3)c3ccccc23)cc1,4,nt,0%,14%,?,nt
COc1ccc(NC(=O)C2CCN(c3cnccn3)CC2)cc1Cl,-60*!,?,-9%,-4%,59%,-10%[46.1 µM]
CN(C)c1ccc(NC(=O)Oc2ccccc2)cc1,-18,14%,11%,nt,0.15µM*,-19%
COc1ccccc1NC(=S)NC1CCCCCC1,-27,11%,?,0%,?,0%
O=C(COc1ccccc1)Nc1nnc(-c2ccc3c(c2)CCCC3)o1,-17,nt,11%,40%,67%,nt
CC1=C(C(=O)Nc2cccnc2)C(c2ccccc2Cl)n2nc(-c3ccccc3)nc2N1 (stereo not drawn),4,?,nt,nt,nt,-11%[46.1 µM]
O=C(NCc1ccncc1)c1cccc(S(=O)(=O)N2CCc3ccccc32)c1,?,nt,11µM*,?,?,nt
CC(C)N(c1ccccc1)c1ccc(NC(=O)[C@@H]2O[C@H](CO)[C@@H](O)[C@H]2O)cc1,9,nt,nt,nt,nt,nt
COc1cccc(CN2CCC(N(CCc3ccccc3)Cc3ccccc3)CC2)c1OC,-64*,7.9µM*,11µM*,?,22%,?
O=C(CN(Cc1ccccc1F)S(=O)(=O)c1ccc(Cl)cc1)NCCC1=CCCCC1,-9,?,-27%,?,12µM*,?
CNc1c2c(nn1C)CCCC2,28,9%,?,28%,6µM*!,nt

# Bioassay records as filed in PubChem.
